Whole data set: some 33,000 sequences, median “E-score (-0.5 to 0.5)” near -0.01, cut for the highest 2% near 0.26. The sample holds the highest values, similar sequences and a random draw of the others, so the mix is not that of the screen.

UniProt P13574, sequence (P13574 whole entry, the tested form may be a part): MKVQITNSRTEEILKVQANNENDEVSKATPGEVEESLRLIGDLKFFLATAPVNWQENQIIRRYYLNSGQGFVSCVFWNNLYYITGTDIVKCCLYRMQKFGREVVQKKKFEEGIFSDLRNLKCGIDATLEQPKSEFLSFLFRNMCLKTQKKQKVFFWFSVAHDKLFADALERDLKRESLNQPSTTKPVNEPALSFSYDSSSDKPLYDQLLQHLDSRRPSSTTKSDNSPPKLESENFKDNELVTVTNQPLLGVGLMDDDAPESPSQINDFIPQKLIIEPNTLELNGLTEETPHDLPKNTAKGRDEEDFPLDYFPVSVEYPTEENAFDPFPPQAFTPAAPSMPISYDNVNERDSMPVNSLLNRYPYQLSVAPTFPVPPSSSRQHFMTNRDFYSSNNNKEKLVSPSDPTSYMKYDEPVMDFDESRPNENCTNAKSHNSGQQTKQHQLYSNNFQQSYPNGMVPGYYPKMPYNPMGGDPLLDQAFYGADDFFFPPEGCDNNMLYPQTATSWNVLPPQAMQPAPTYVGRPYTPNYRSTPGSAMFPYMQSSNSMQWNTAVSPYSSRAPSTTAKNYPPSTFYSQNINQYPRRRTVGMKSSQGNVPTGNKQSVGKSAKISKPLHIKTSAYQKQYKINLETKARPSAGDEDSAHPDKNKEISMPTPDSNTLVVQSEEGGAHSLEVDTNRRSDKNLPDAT

The target in this experiment is Ste12 (UniProt P13574). In words: PBM E-score (8-mer binding enrichment) (E-score (-0.5 to 0.5)); higher = stronger / more preferred TF binding. Conditions: protein concentration: 200 nM; construct: GST-DNA-binding domain. In a few lines:
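Each ungapped eight-base word and its reverse complement, pooled, received an E-score from the Universal PBM Analysis Suite. Underlying scans, normalised with masliner, recorded fluorescent anti-GST bound to GST-tagged yeast transcription factors. These were applied at about 100-200 nM to universal all-10-mer Agilent arrays double-stranded by primer extension.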
With CAGTGGGA, the “PBM E-score” value was -0.0936.
Then AAAAACCG, with 0.178.
As for AAACACCG, the figure is 0.318; as for CTCGACTA, 0.0414; as for CCCGCGGG, 0.0996.
As for CCATATCC, the figure is 0.0086; as for CAAAAGTG, 0.00054; as for AAAATAAC, 0.2.
Turning to CGCCGCAG, the “PBM E-score” value was 0.0202.
CCCGGCGG: the “PBM E-score” value was 0.0682.
As for AAACAAAC, the figure is 0.263; as for GGTTGAAA, 0.292.
Then AATGAAAG, with 0.0381; and GTACCAAA, with 0.0457; and GCTTTTTA, with 0.271.
Then TCGGTACA, with 0.0794; and CATTAAAA, with 0.27; and ATCCAATG, with -0.165.
As for CCTTTAAA, the “PBM E-score” value was 0.0788.
Consider ATCGCGCG, for which the “PBM E-score” value amounted to 0.0537.
As for ACGTTGAT, the figure is 0.0985; as for AATATAAA, 0.306; as for CAAATAAG, 0.0883.
Regarding ACCTGCTC, the “PBM E-score” value was -0.0508.
Then CAATGCAC, with -0.042; and AAAATGGA, with 0.237.
As for CTTGGTTA, the figure is 0.052; as for GGTTTACA, -0.0303; as for CTGAAATC, -0.0192.
Then AATGTCAT, with 0.0301.
On to ATGCCTCC, for which the “PBM E-score” value is -0.0978.
As for AAAAACGG, the figure is 0.174; as for AATTTTGG, 0.104; as for CCTCCCAA, -0.136.
Then CAAACATA, with 0.23.
As for GATGAACC, the figure is 0.062; as for ACCGCTCA, -0.0178; as for AACTATGT, -0.0705.
TCGGCCGA: the “PBM E-score” value came out at 0.0948.
As for AGTCTAGC, the “PBM E-score” value came to -0.223.
Then AAATAAAA, with 0.291; and CCCAGGGC, with -0.256.
Then GAAACACA, with 0.408.
As for ACTGAAAG, the figure is 0.175; as for CTTGTTAC, 0.129.
In the case of CTGTTTAC, the “PBM E-score” value is 0.0415.
Then CGAAAAAA, with 0.308; and CCGGTTTC, with 0.298.
As to CTCGTGAC, the “PBM E-score” value was 0.0961.
Then GTCCGAAA, with 0.211; and AGTTTTAA, with 0.212; and TTAACTAA, with 0.221.
Then AGTTTCAT, with 0.428.
For CTTTGAAC, the “PBM E-score” value was 0.0927.
As for AAACCCAT, the figure is 0.131; as for CTGTGAAA, 0.322; as for ATTTAAAG, 0.275.
ACCGTGAT: the “PBM E-score” value came to 0.0763.
Then ATCTCTTA, with 0.197; and AATCCAAA, with 0.14; and CGCCCCTC, with 0.351.
As for CTAGAATA, the figure is 0.171; as for CTTGTTTC, 0.375; as for AAACGTTA, 0.0762.
Turning to TAAATTTA, the “PBM E-score” value is 0.334.
On to AATTAAAG, for which the “PBM E-score” value came out at 0.103.
As for GAAACGCC, the figure is 0.288.
With GGCTTTAA, the “PBM E-score” value worked out at 0.0191.
Regarding CTTGTTTA, the “PBM E-score” value worked out at 0.0423.
Then GAGGGGAA, with 0.0394; and ACTTCCAT, with 0.0326; and GGAAACAC, with 0.225.
Then AGGAGCAA, with -0.108; and CCTGGTAG, with -0.00862.
Turning to CTGGGGTA, the “PBM E-score” value worked out at -0.145.
On to CAGTTTCC, for which the “PBM E-score” value was 0.0749.
For AACGACCA, the “PBM E-score” value turned out to be -0.0479.
As for ATAGCAGA, the figure is -0.0552; as for ACAAAATG, 0.0682; as for GAGCTCGC, -0.0349.
Then GATGGGCA, with -0.0542; and CAGGGCCC, with -0.148.
Then ATTTTGTA, with 0.16; and ATGTGTCA, with 0.119.
As for AGCTGTTG, the “PBM E-score” value is -0.0338.
ATTTTTAA: the “PBM E-score” value worked out at 0.28.
Then CTTTAGTC, with -0.0859; and CTTACAAC, with 0.0334; and ATAAGCCC, with -0.0186.
For the sequence ATTGAGAC, the “PBM E-score” value was determined as 0.122.
Then GCTCGCCA, with -0.0532; and CACGGGCG, with 0.00735.
As for AATTTCAA, the figure is 0.106.
As for CTATGAAG, the figure is 0.0327.
On to ACATCTCA, for which the “PBM E-score” value was -0.0976.
In the case of AAAAGAAC, the “PBM E-score” value worked out at 0.126.
Then GCCAGCTA, with -0.192.
As for CTTTCATA, the figure is 0.205; as for ACTAAAGC, 0.0971; as for ATGAAAAG, -0.0787.
As for GGAAAACA, the figure is 0.177; as for ATACGGCG, 0.15.
With AACAATAG, the “PBM E-score” value was 0.0913.
Then AAAACGCG, with 0.285; and ATTAAAGA, with 0.0703; and AGACTACC, with -0.179.
Then AAAAAGAT, with 0.271.
Regarding CTACCTTA, the “PBM E-score” value is -0.00289.
On to AAACTTAA, for which the “PBM E-score” value came out at 0.298.
As for CAATGGGA, the figure is -0.134.
Then AATAAACC, with 0.269.
